Drawing on PubChem BioAssay (NCATS), this text covers Potency for 14 compounds.

Experiment in all cases: qHTS profiling for inhibitors of Plasmodium falciparum proliferation (AID 504749); further: nearly all actives have a fitted effect of over 60% in size
Holding throughout (conditions): P. falciparum in erythrocytes, SYBR Green DNA, 72 h; series mostly up to 28.7 µM
For orientation: qHTS replaces the single test concentration by a dilution series.

One assay concerns CP297. The method in brief: (§1)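 Each compound contacts P. falciparum-infected red blood cells for 72 h at 37 C; lysis buffer (Tris, EDTA, saponin, Triton X, SYBR Green I) is added and fluorescence measured next morning; values normalized to controls.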
The test system of another assay is CP305. The method in brief: as §1
The next assay relates to CP315. In short, it runs like this:
as §1

The next assay has as its system CP325. The method in brief:
as §1

A further assay relates to CP329. The method in brief: as §1
The subject of a further assay is DFO2036. In short, it runs like this:
as §1

For the next assay, the system named is DIV14. In short, it runs like this: as §1
Another assay has as its system DIV17. In short, it runs like this:
as §1

The next assay has as its system DIV30. In short, it runs like this:
as §1

Another assay relates to Dd2. The method in brief: as §1
Another assay deals with ECU. In short, it runs like this: as §1
The next assay concerns FAB9. The method in brief: as §1
The next assay has as its system GB4. The method in brief:
as §1

For the next assay, the system named is HB3. In short, it runs like this:
as §1

The test system of another assay is ICS. In short, it runs like this: as §1
For the next assay, the system named is JCK. The method in brief: as §1
A further assay deals with N140. In short, it runs like this: as §1
The test system of the next assay is P93_24. In short, it runs like this: as §1
For another assay, the system named is P94_40. The method in brief:
as §1

Another assay relates to CP335. The method in brief: as §1

Results filed as inconclusive are left out. The source made the active and inactive calls. The call rests on the fitted dose curve; in most records, active means well fitted inhibition curve with a large enough effect; inconclusive means small, poorly fitted or top-dose-only effect; inactive means flat fitted curve, though single readings scatter.
Potency means the concentration at half of the fitted maximal effect.

On to `COC(=O)[C@@H](N)CS`, for which the Potency entry in the assay with CP297, in the assay on CP305, in the assay on CP315, with CP325, in the assay on CP329 and in the assay with DFO2036 was “inactive” in each case. Also, the Potency result with DIV14, in the assay on DIV17, with DIV30, in the assay on Dd2, in the assay on ECU and in the assay with FAB9 was “inactive” in each case. The Potency result in the assay with GB4, with HB3, in the assay on ICS, in the assay on JCK, in the assay with N140 and in the assay with P93_24 was “inactive” throughout. Moreover, in the assay with P94_40, the Potency result is “inactive”.
As for `COC(=O)CCC[N+](C)(C)C`, the Potency entry in the assay on CP297, in the assay on CP305, in the assay with CP315, in the assay with CP325, with CP329 and in the assay with CP335 was “inactive” throughout. The Potency result in the assay with DFO2036, in the assay with DIV17, in the assay with DIV30, in the assay with Dd2, in the assay on ECU and in the assay with FAB9 was “inactive” each time. Also, the Potency entry in the assay on GB4, with HB3, in the assay with ICS, in the assay on JCK, in the assay on N140 and with P93_24 was “inactive” in each case. The Potency entry in the assay with P94_40 is “inactive”.
For the compound `O=C(Nc1ccc(O)cc1)c1ccccc1O`, the Potency result with CP297, with CP305, in the assay with CP315, in the assay with CP325, in the assay with CP329 and in the assay on DFO2036 was “inactive” in each case. For the same compound, the Potency result in the assay with DIV14, with DIV17, in the assay with Dd2, in the assay on FAB9, in the assay on GB4 and in the assay on HB3 was “inactive” each time. For the same compound, the Potency result with ICS, in the assay with JCK, in the assay with N140, in the assay on P93_24 and in the assay with P94_40 was “inactive” in each case.
In the case of `O=C(O)c1cc(N=Nc2ccc(O)c(C(=O)O)c2)ccc1O`, the Potency result in the assay on CP297, in the assay with CP305, with CP315, in the assay on CP325, with CP329 and with CP335 was “inactive” each time. In addition, the Potency result in the assay with DFO2036, with DIV17, in the assay with DIV30, with Dd2, with ECU and in the assay with FAB9 was “inactive” throughout. The Potency result in the assay on GB4, with HB3, in the assay on JCK, in the assay on N140, in the assay on P93_24 and in the assay on P94_40 was “inactive” in each case.
`N=C(N)c1ccc(/C=C/c2ccc(C(=N)N)cc2O)cc1`: the Potency is 5.36 µM (active) in the assay on CP297; 6.01 µM (active) in the assay with CP305; 6.01 µM (active) in the assay on CP315; 3.38 µM (active) in the assay on CP325; 2.13 µM (active) in the assay with CP329; 1.12 µM (active) in the assay on DFO2036. Further, the Potency was 6.75 µM (active) in the assay on DIV14; 6.01 µM (active) in the assay with DIV17; 2.13 µM (active) in the assay on DIV30; 112 nM (active) in the assay on Dd2; 10 µM (active) in the assay with ECU; 1.26 µM (active) with FAB9. The Potency in the assay with GB4 was 536 nM (active); in the assay on HB3, 11.2 µM (active); with ICS it was 1.26 µM (active); with N140, 17.8 µM (active); with P94_40 it was 8.91 µM (active). Also, the Potency entry in the assay with JCK was “inactive”.
On to `NC(N)=O`, for which the Potency result in the assay with CP297, in the assay on CP305, with CP315, with CP325, with CP329 and with CP335 was “inactive” throughout. The Potency entry with DFO2036, in the assay on DIV17, in the assay on DIV30, with Dd2, in the assay with ECU and with FAB9 was “inactive” each time. The Potency result in the assay on GB4, in the assay on HB3, in the assay on ICS, in the assay with JCK, with N140 and in the assay with P93_24 was “inactive” in each case. The Potency entry with P94_40 was “inactive”.
For the compound `CC1CC(OC(=O)C(O)c2ccccc2)CC(C)(C)C1` (stereo not given), the Potency result with CP297, in the assay with CP305, in the assay with CP315, with CP325, with CP329 and with DFO2036 was “inactive” throughout. Besides, the Potency entry with DIV14, in the assay with DIV17, in the assay with DIV30, in the assay with Dd2, in the assay on ECU and with FAB9 was “inactive” in each case. Also, the Potency entry in the assay with GB4, in the assay on HB3, with ICS, with JCK, in the assay on N140 and in the assay with P93_24 was “inactive” in each case. The Potency entry in the assay with P94_40 was “inactive”.
As for `C[C@H]1O[C@@H](O[C@H]2[C@@H](O)C[C@H](O[C@H]3[C@@H](O)C[C@H](O[C@H]4CC[C@@]5(C)[C@H](CC[C@@H]6[C@@H]5C[C@@H](O)[C@]5(C)[C@@H](C7=CC(=O)OC7)CC[C@]65O)C4)O[C@@H]3C)O[C@@H]2C)C[C@H](O)[C@@H]1O`, the Potency result in the assay with CP297, in the assay with CP305, in the assay on CP315, in the assay with CP325, in the assay with CP329 and in the assay with CP335 was “inactive” each time. Also, the Potency entry with DFO2036, in the assay on DIV17, in the assay with DIV30, in the assay with Dd2, with ECU and with FAB9 was “inactive” throughout. The Potency result with GB4, in the assay on HB3, with ICS, in the assay with JCK, with N140 and with P93_24 was “inactive” in each case. For the same compound, in the assay with P94_40, the Potency entry is “inactive”.
For the compound `Cn1c(=O)c2c(ncn2CCOC(=O)C(C)(C)Oc2ccc(Cl)cc2)n(C)c1=O`, the Potency entry in the assay with CP297, in the assay with CP305, in the assay on CP315, with CP325, in the assay on CP329 and in the assay with CP335 was “inactive” in each case. Besides, the Potency result in the assay with DIV14, in the assay on DIV17, in the assay on DIV30, with Dd2, with FAB9 and in the assay on GB4 was “inactive” each time. The Potency entry in the assay with HB3, with ICS and with JCK was “inactive” each time.
Consider `CCCCCCCCCCCCCCCCCC(=O)OC[C@@H](O)[C@H]1OC[C@H](O)[C@H]1O`, for which the Potency result with CP297, with CP305, in the assay on CP315, in the assay with CP325, in the assay on CP329 and in the assay on CP335 was “inactive” each time. The Potency result with DFO2036, with DIV17, with Dd2, with ECU, with FAB9 and in the assay on GB4 was “inactive” each time. The Potency entry with HB3, in the assay on ICS, in the assay on JCK, in the assay with N140, with P93_24 and in the assay on P94_40 was “inactive” in each case.
Consider `Cc1ncc(C[n+]2csc(CCO)c2C)c(N)n1`, for which the Potency result in the assay with CP297, with CP305, in the assay with CP315, with CP325, in the assay on CP329 and in the assay with DFO2036 was “inactive” in each case. Besides, the Potency entry in the assay on DIV14, in the assay with DIV17, with DIV30, in the assay with Dd2, in the assay on ECU and with FAB9 was “inactive” each time. The Potency entry in the assay with GB4, in the assay with HB3, in the assay with ICS, with JCK, in the assay on N140 and with P93_24 was “inactive” in each case. Also, in the assay on P94_40, the Potency entry was “inactive”.
Take `C=CCOc1ccc(CC(=O)O)cc1Cl`: the Potency result with CP297, with CP305, in the assay with CP315, in the assay with CP325, in the assay with CP329 and in the assay on DFO2036 was “inactive” throughout. Further, the Potency result with DIV14, in the assay on DIV17, with DIV30, in the assay with Dd2, in the assay with ECU and in the assay on FAB9 was “inactive” in each case. Moreover, the Potency result with GB4, in the assay on HB3, in the assay on ICS, in the assay on JCK, with N140 and in the assay on P93_24 was “inactive” throughout. Besides, the Potency entry in the assay with P94_40 was “inactive”.
Consider `Cc1ccc(C(C)(C)c2ccc(C)cc2)cc1`, for which the Potency entry in the assay on CP297, with CP305, in the assay on CP315, in the assay with CP325, in the assay with CP329 and in the assay with CP335 was “inactive” throughout. The Potency entry with DFO2036, in the assay with DIV17, with DIV30, in the assay with Dd2, in the assay with ECU and with FAB9 was “inactive” throughout. For the same compound, the Potency result in the assay on GB4, in the assay with HB3, in the assay with ICS, with JCK, with N140 and with P93_24 was “inactive” in each case. In the assay on P94_40, the Potency entry was “inactive”.
With `CN(C)c1ccc(C(=C2C=CC(=[N+](C)C)C=C2)c2c(O)c(S(=O)(=O)[O-])cc3cc(S(=O)(=O)O)ccc23)cc1`, the Potency entry in the assay with CP297, in the assay on CP305, with CP315, with CP325, with CP329 and in the assay on CP335 was “inactive” each time. Moreover, the Potency entry in the assay with DFO2036, in the assay with DIV30, with Dd2, in the assay on ECU, in the assay on FAB9 and in the assay with HB3 was “inactive” in each case. The Potency result in the assay with ICS, with JCK, in the assay on N140, in the assay on P93_24 and in the assay on P94_40 was “inactive” throughout.
